For this assay, the system named is Toxoplasma gondii RH 2F1 tachyzoites (intracellular in HFF). The assay can be described thus: parasite survival relative to DMSO control; higher = less antiparasitic activity, active = 20 or less. The conditions noted are these: 1 µM; 72 h. The method, then:
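Primary single-dose screen of the MMV Pandemic Response Box at 1 uM against T. gondii RH-2F1 (beta-galactosidase) tachyzoites in HFF cells, 72 h at 37 C. Parasite growth read by CPRG absorbance at 570 nm and normalised to DMSO-treated infected controls (% survival); pyrimethamine was the reference drug. The paper calls at least 80% inhibition a hit.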
Turning to `O=C(O)c1ccc(-n2nc(-c3ccccc3O)nc2-c2ccccc2O)cc1`, the parasite survival was 25.7% (inactive).

`COc1ccc2c(c1OC)C(=O)OC2C1c2c(cc3c(c2OC)OCO3)CCN1C` (stereo not given): the parasite survival is 68.3% (inactive).

`CCCCCCCc1[nH]c2ccccc2c(=O)c1O`: the parasite survival was 49% (inactive).

For the compound `CCOC(=O)N1CCN(c2ccc(Cl)cc2)CC1`, the parasite survival was 54.3% (inactive).

Take `CCCNc1ccc(S(=O)(=O)Nc2cc(C)on2)cc1`: the parasite survival was 65.5% (inactive).

Take `CC[C@H](NC(=O)[C@H](C)NC)C(=O)N1C[C@@H](O)C[C@H]1Cc1c(-c2[nH]c3cc(F)ccc3c2C[C@@H]2C[C@H](O)CN2C(=O)[C@H](CC)NC(=O)[C@H](C)NC)[nH]c2cc(F)ccc12`: the parasite survival was 8.15% (active).

Take `CC(C)Oc1ccc(-c2nc(-c3cccc4c3CC[C@@H]4NCCO)no2)cc1C#N`: the parasite survival was 41.9% (inactive).

As to `CC[C@H](CO)Nc1nc(NCc2ccccc2)c2ncn(C(C)C)c2n1`, the parasite survival is 87.1% (inactive).

Turning to `CC(C)Cn1c(=O)n(C)c(=O)c2c(-c3cncn3C)n(Cc3cccc4ccccc34)nc21`, the parasite survival is 68.5% (inactive).

With `CCC[C@@H]1C[C@@H](C(=O)N[C@@H]([C@H]2O[C@H](SC)[C@H](O)[C@@H](O)[C@H]2O)[C@H](C)Cl)N(C)C1`, the parasite survival was 16.1% (active).

For the compound `CNCC(=O)OCc1cccnc1N(C)C(=O)OC(C)[n+]1cnn(C[C@](O)(c2cc(F)ccc2F)[C@@H](C)c2nc(-c3ccc(C#N)cc3)cs2)c1` (stereo not given in full), the parasite survival is 35.6% (inactive).

`Nc1cccc(-c2nc(N)nc(NC3Cc4ccccc4C3)n2)c1`: the parasite survival was 42.3% (inactive).

For `C(=C\c1nc2ccccc2[nH]1)/c1ccc2c(c1)OCO2`, the parasite survival is 22.1% (inactive).

`CCC(C)(C)c1ccc(CC(C)CN2C[C@@H](C)O[C@@H](C)C2)cc1` (stereo not given in full): the parasite survival was 35.1% (inactive).

In the case of `Cc1cc(CCOc2c(C)cc(-c3nnn(C)n3)cc2C)on1`, the parasite survival is 65.1% (inactive).

With `O=C1c2cccc3cccc(c23)C(=O)N1CC1CO1` (stereo not given), the parasite survival is 51.9% (inactive).

Take `Nc1nc(N)c2c(Sc3ccccc3)cccc2n1`: the parasite survival was 11.4% (active).

As for `NC(=O)C(c1ccccc1)(c1ccccc1)[C@H]1CCCN(CCc2ccc3c(c2)CCO3)C1`, the parasite survival is 67% (inactive).

`CC(Oc1ccc(Cl)cc1Cl)C(=O)NCc1ccc2c(c1)OCO2` (stereo not given): the parasite survival was 31.2% (inactive).

`COc1ccc(C)cc1NC(=O)c1ccc(S(=O)(=O)N2CCCCC2)cc1`: the parasite survival is 60% (inactive).

On to `Nc1nc(C(F)(F)F)cc2c1[nH]c(=O)n2Cc1ccccc1`, for which the parasite survival was 49.1% (inactive).

Consider `CN(C/C=C/C#CC(C)(C)C)Cc1cccc2ccccc12`, for which the parasite survival is 41.6% (inactive).

In the case of `Cc1c[nH]c(=O)nc1NCc1ccccc1`, the parasite survival is 49.9% (inactive).

For `OC(Cn1cncn1)(Cn1cncn1)c1ccc(F)cc1F`, the parasite survival was 46% (inactive).

With `Cc1nc(-c2ccc(C3N(C)c4ccc(F)cc4C(=O)N3c3ccccc3)s2)cs1` (stereo not given), the parasite survival is 59.2% (inactive).

On to `CCCCC(CC)CNC(=N)NC(=N)NCCCCCCNC(=N)NC(=N)NCC(CC)CCCC` (stereo not given), for which the parasite survival was 3.8% (active).

With `c1cc(CN2CCCNCCNCCCNCC2)ccc1CN1CCCNCCNCCCNCC1`, the parasite survival is 91.5% (inactive).

Consider `CCCCc1ccc(-c2nc(C)c(C(=O)OC)s2)cc1`, for which the parasite survival was 64% (inactive).

As for `Cc1onc(-c2ccccc2Cl)c1C(=O)N[C@@H]1C(=O)N2[C@@H]1SC(C)(C)[C@@H]2C(=O)O`, the parasite survival was 50.5% (inactive).

For `Cc1c(N)cccc1Cn1ccc(OCCc2cccs2)cc1=O`, the parasite survival was 48.8% (inactive).

For `COC(=O)Nc1nc2cc([S+]([O-])c3ccccc3)ccc2[nH]1` (stereo not given), the parasite survival was 59.2% (inactive).

As for `Nc1cnn(C2OC(CO)C(O)C2O)c(=O)n1` (stereo not given), the parasite survival was 76.2% (inactive).

On to `CNC(=O)C1O[C@@H](n2cnc3c(NCc4cccc(I)c4)nc(Cl)nc32)[C@H](O)[C@@H]1O` (stereo not given in full), for which the parasite survival was 68.3% (inactive).

With `CCc1nc2ccc(Cl)cn2c1C(=O)NCc1ccc(N2CCC(c3ccc(OC(F)(F)F)cc3)CC2)cc1`, the parasite survival was 28.9% (inactive).

As for `CC(C)c1cc2c(cc1S(=O)(=O)O)[C@@]1(C)CCC[C@@](C)(C(=O)O)[C@@H]1CC2`, the parasite survival was 74.6% (inactive).

In the case of `CC[C@@H]1C(=O)OC[C@@H]1Cc1cncn1C`, the parasite survival was 45.1% (inactive).

Regarding `COc1ccc(COc2cc3oc(=O)c4cc(C(C)O)ccc4c3cc2OC)cc1` (stereo not given), the parasite survival was 57% (inactive).

`CCc1ccccc1OCCN1CCCCCC1`: the parasite survival is 47.2% (inactive).

Turning to `O[C@@](Cn1cnnn1)(c1ccc(F)cc1F)C(F)(F)c1ccc(-c2ccc(OCC(F)(F)F)cc2)cn1`, the parasite survival is 28.8% (inactive).

In the case of `CONC(=N)c1ccc(-c2ccc(-c3ccc(C(=N)NOC)cc3)o2)cc1`, the parasite survival is 49.7% (inactive).

For the origin of these results see the supplement of paper PMC10941209.
